Measurements from PubChem BioAssay (NCI).
The panel holds about 83,000 compounds, 20% with a hit somewhere; the sample as a whole holds those more often.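 The test compound was applied at a single concentration to cells in 96-well plates for 48 hours, and percent growth was recorded.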 Activity calls are given as the source filed them. Rule for the calls: active = growth percent below 10; inactive = the rest.

Tests used:
Experiment in all cases: NCI-60 one-dose screen, 48 h (100 = growth as untreated, 0 = no growth, -100 = all killed)
Settings in all cases: 10 µM
[1] = system: EKVX NSCLC
[2] = system: SN12C renal
[3] = system: UO-31 renal
[4] = system: ACHN renal
[5] = system: A498 renal
[6] = system: CCRF-CEM leukemia
[7] = system: MOLT-4 leukemia
[8] = system: SR leukemia
[9] = system: RPMI-8226 leukemia
[10] = system: OVCAR-8 ovarian
[11] = system: OVCAR-5 ovarian
[12] = system: OVCAR-4 ovarian
[13] = system: SK-OV-3 ovarian
[14] = system: IGROV1 ovarian
[15] = system: OVCAR-3 ovarian
[16] = system: HS 578T breast
[17] = system: NCI/ADR-RES ovarian
[18] = system: T-47D breast
[19] = system: CAKI-1 renal
[20] = system: TK-10 renal

Measured: growth

Cc1ccc(NC(=O)Nc2nc3ccccc3s2)cc1NC(=O)Nc1nc2ccccc2s1
inactive: [1] 99.1% | [2] 86.9% | [3] 66.8% | [4] 83.7% | [5] 93% | [6] 74.2% | [7] 82.4% | [8] 55.5% | [9] 42.8% | [10] 50.4% | [11] 104% | [12] 82.3% | [13] 95.8% | [14] 53.6% | [15] 96.2% | [16] 77.3% | [17] 91.7% | [18] 80.6%

O=C(NC(Cc1ccc(O)cc1)C(=O)N=Nc1c(O)[nH]c2ccccc12)c1ccccc1 (stereo not given)
inactive: [1] 97.3% | [2] 97.6% | [3] 74.9% | [4] 114% | [19] 98.9% | [5] 109% | [6] 89.6% | [7] 92.1% | [8] 92.7% | [9] 112% | [10] 93.9% | [11] 110% | [12] 95.7% | [13] 103% | [14] 108% | [15] 103% | [16] 101% | [17] 98.7% | [18] 107%

CCOC(=O)CNC(=O)CCCCSc1ncnc2nc[nH]c12
inactive: [1] 108% | [2] 99% | [3] 96.5% | [4] 104% | [19] 96.1% | [5] 124% | [6] 113% | [7] 101% | [8] 90.6% | [9] 107% | [10] 108% | [11] 90.1% | [12] 111% | [13] 115% | [15] 112% | [17] 97.3% | [18] 100%

O=C(Nc1ccncc1)C(=O)c1cn(S(=O)(=O)c2ccc(F)cc2)c2ccccc12
active: [8] 2.09% | [15] -21.9% | [17] 2.06%
inactive: [1] 52.1% | [2] 41.9% | [3] 20.6% | [4] 57.7% | [19] 52.9% | [5] 66.2% | [6] 43.6% | [7] 25.7% | [9] 15.5% | [10] 30% | [11] 72.4% | [12] 66.9% | [13] 91.2% | [14] 26.8% | [16] 50.4% | [18] 52.5%

O=C1ON=[N+](c2ccc(Cc3ccc([N+]4=NOC(=O)C4CN4CCOCC4)cc3)cc2)C1CN1CCOCC1 (stereo not given)
inactive: [1] 69.9% | [2] 80.3% | [3] 44.3% | [20] 74.5% | [19] 49.3% | [5] 53.7% | [6] 63.9% | [7] 68.4% | [8] 23% | [9] 60.5% | [10] 80.9% | [12] 53.9% | [13] 88% | [14] 62.3% | [15] 89.1% | [16] 64% | [17] 63.4% | [18] 56.1%

COc1ccc(/C(=C2\O[C@@H]([C@H]3COC(C)(C)O3)[C@H]3OC(C)(C)O[C@@H]23)c2cc(OC)c(OC)c(OC)c2)cc1O
active: [16] -22.2%
inactive: [1] 90.2% | [2] 57.7% | [3] 49.1% | [4] 44.7% | [19] 93% | [5] 63.3% | [6] 47.9% | [7] 59.9% | [8] 25.4% | [9] 63.7% | [10] 68.3% | [11] 95.4% | [12] 99.2% | [13] 38% | [15] 48% | [17] 10.1% | [18] 121%

COc1cc(CNCCCCCCN2C(=O)c3cccc4cccc(c34)C2=O)ccc1O
inactive: [1] 89.3% | [2] 70.5% | [3] 23.8% | [20] 85.4% | [4] 63.7% | [6] 45.4% | [7] 49.2% | [10] 69% | [11] 116% | [13] 69% | [15] 90.1% | [16] 106%
active: [8] 0.634%

CCCCCCCCCCCCC1C/C=C\CCCC(=O)O1 (stereo not given)
active: [8] -18.4%
inactive: [1] 94% | [2] 119% | [3] 93.1% | [4] 104% | [19] 113% | [5] 128% | [7] 37.4% | [9] 89.7% | [10] 104% | [11] 101% | [13] 95.5% | [14] 110% | [15] 107% | [16] 113% | [17] 119% | [18] 91.2%

COc1ccc(N=C2C(=Nc3ccc(OC)cc3)N(c3ccc(N(C)C)cc3)C(=S)N2c2ccc(OC)cc2)cc1
inactive: [1] 90.1% | [2] 106% | [3] 16.3% | [4] 81.6% | [19] 53.3% | [5] 71.1% | [6] 52% | [7] 10.8% | [8] 46.3% | [11] 34.9% | [13] 87.9% | [14] 107% | [15] 106% | [16] 19.6% | [17] 95.8% | [18] 91.1%
active: [9] -12.4%

COc1ccc(/C=C/C(=O)Nc2ccc(-c3nc4ccc(OC)cc4s3)cc2)cc1
inactive: [1] 100% | [2] 103% | [3] 85.2% | [4] 114% | [19] 104% | [5] 97.8% | [6] 98.3% | [7] 81.6% | [8] 86.7% | [9] 96.4% | [10] 106% | [11] 108% | [12] 128% | [13] 104% | [14] 118% | [15] 124% | [16] 108% | [17] 101% | [18] 101%

OCC1OC(n2cnc3c(N/N=C\c4ccccn4)ncnc32)C(O)C1O (stereo not given)
active: [1] 7.34% | [3] -23.5% | [14] -6.53%
inactive: [2] 18.9% | [20] 42.1% | [4] 11.8% | [6] 16.8% | [7] 21% | [8] 20.3% | [10] 23.2% | [11] 43.3% | [12] 21.6% | [13] 11.7% | [15] 24.3% | [16] 14.5% | [18] 25.4%

CC[C@H](C)C(=O)O[C@H]1CCC=C2C=C[C@H](C)C(CCC3C[C@@H](O)CC(=O)O3)[C@H]21 (stereo not given in full)
inactive: [1] 65.6% | [2] 32.4% | [3] 70.1% | [20] 97.2% | [6] 82.3% | [7] 91.9% | [8] 15.5% | [9] 96.8% | [10] 45.2% | [12] 98.7% | [13] 70.9% | [14] 42.5% | [15] 112% | [16] 59.4% | [17] 21.5% | [18] 105%
active: [19] -1.64% | [5] -33.8%

COc1ccc(OC)c(/C=C/c2nnc(Nc3ccc(Cl)cc3)o2)c1
inactive: [1] 68.1% | [2] 44.9% | [20] 39.1% | [4] 32.6% | [6] 90.1% | [7] 89.7% | [8] 78.9% | [10] 66.7% | [11] 103% | [13] 32.9% | [14] 80.6% | [15] 32.1%
active: [3] 4.98% | [12] -16% | [16] 6.91% | [18] -4.56%

CC1=C(N2CCOCC2)C(N2CCOCC2)=C(C)C(=O)C1=O
inactive: [2] 110% | [3] 83.6% | [20] 99% | [4] 101% | [19] 101% | [5] 88.6% | [6] 102% | [7] 92.7% | [8] 97.4% | [9] 105% | [10] 97.2% | [11] 97.6% | [12] 104% | [13] 105% | [14] 101% | [15] 109% | [16] 109% | [17] 110%

O=C(CCCCC(=O)Nc1ccc2c(c1)/C(=C/c1ccc[nH]1)C(=O)N2)NO
active: [18] 0.269%
inactive: [2] 93.1% | [3] 83.6% | [20] 86% | [4] 101% | [19] 97.8% | [5] 50.8% | [6] 32.4% | [7] 60.8% | [8] 45.4% | [9] 96.3% | [10] 69.4% | [11] 100% | [12] 56.6% | [13] 73.6% | [14] 95.5% | [15] 36.9% | [16] 72.4% | [17] 93.8%

COc1cc2cc3c(nc2cc1OC)CCN3Cc1ccc(NC(=O)c2ccc(Cl)c(C(F)(F)F)c2)cc1
inactive: [2] 91.3% | [3] 71.9% | [20] 131% | [4] 84.7% | [19] 84.3% | [5] 130% | [6] 91% | [7] 56.8% | [8] 70.6% | [9] 91.2% | [10] 88.6% | [11] 99.5% | [12] 80.4% | [13] 91.7% | [14] 78.5% | [15] 94.3% | [16] 98.5% | [17] 99.4%
